Reference: PubChem BioAssay (NCI)
This is part of a sample that, as a whole, favours compounds with a hit. Of some 79,000 tested, about 15% had one in any assay. Values without a mark were called inactive. The source made the active and inactive calls. No stated cut-off is given here; in the data, active means growth inhibition above about 70%; inactive means the rest.

Assays:
[1] = NCI Yeast Anticancer Drug Screen. Data for the rad52 strain (AID 147);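 further: 0% = growth of vehicle-treated control cultures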; details: S. cerevisiae rad52 mutant growth inhibition, hits give high values
Procedure, shortened: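 Measured: yeast growth inhibition. System: strain with a defined DNA damage repair alteration. Reference: vehicle-treated control cultures.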

[2] = NCI Yeast Anticancer Drug Screen. Data for the wt1 strain (AID 149);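 further: 0% = growth of vehicle-treated wt1 cultures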; details: S. cerevisiae wt1 strain (SPY 50644) growth inhibition, hits give high values
Procedure, shortened: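 wt1 strain grown with compound or vehicle; inhibition taken from the growth difference.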

[3] = NCI Yeast Anticancer Drug Screen. Data for the rad50EPP+ strain (AID 151);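 further: 0% = growth of vehicle-treated control cultures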; details: S. cerevisiae rad50 mutant strain, hits give high values
Procedure, shortened: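 One strain with a rad50 alteration (rad50EPP+) was compound-treated, its growth then compared to that of vehicle controls.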

[4] = NCI Yeast Anticancer Drug Screen. Data for the mgt1 strain (AID 153); details: S. cerevisiae mgt1 mutant growth inhibition, hits give high values
Procedure, shortened: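 After exposure of the mgt1 yeast mutant to compound, growth was measured and reported as inhibition compared with vehicle controls.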

[5] = NCI Yeast Anticancer Drug Screen. Data for the rad50 strain (AID 155);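 further: 0% = growth of vehicle-only cultures of the same strain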; details: S. cerevisiae rad50 strain growth inhibition, hits give high values
Procedure, shortened: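 DNA repair mutant yeast, compound exposure, growth read-out; inhibition is taken relative to vehicle.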

[6] = NCI Yeast Anticancer Drug Screen. Data for the mec2-1 strain (AID 157); details: S. cerevisiae mec2-1 strain, hits give high values
Procedure, shortened: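 Test agents were screened against the mec2-1 yeast strain, with defined DNA repair or cell cycle alteration. Growth was scored as inhibition against vehicle-only controls.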

[7] = NCI Yeast Anticancer Drug Screen. Data for the rad14 strain (AID 159);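 further: 0% = growth of vehicle-treated control cultures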; details: S. cerevisiae rad14 strain growth inhibition, hits give high values
Procedure, shortened: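 DNA repair-defective yeast, compound-exposed; % growth inhibition derived by comparison with vehicle-treated controls.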

[8] = NCI Yeast Anticancer Drug Screen. Data for the sgs1 mgt1 strain (AID 161);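 further: 0% = growth of cultures given vehicle only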; details: S. cerevisiae sgs1 mgt1 strain, hits give high values
Procedure, shortened: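 Test agents were incubated with a DNA-repair-mutant yeast strain. Growth was then read and compared against vehicle-treated controls.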

[9] = NCI Yeast Anticancer Drug Screen. Data for the CLN2oe strain (AID 163);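 further: 0% = growth of vehicle-only control cultures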; details: S. cerevisiae CLN2oe strain, hits give high values
Procedure, shortened: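 Here, growth inhibition in a cell-cycle-altered yeast strain after compound exposure was quantified against vehicle control growth.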

[10] = NCI Yeast Anticancer Drug Screen. Data for the cln2 rad14 strain (AID 165);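 further: 0% = growth equal to vehicle treated cultures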; details: S. cerevisiae cln2 rad14 strain, hits give high values
Procedure, shortened: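 Growth of compound-exposed yeast (cln2 rad14 genotype) measured and expressed as inhibition relative to vehicle.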

[11] = NCI Yeast Anticancer Drug Screen. Data for the bub3 strain (AID 167); details: S. cerevisiae bub3 mutant strain, hits give high values
Procedure, shortened: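 In this screen, a yeast mutant lacking normal mitotic checkpoint function is challenged with compound. Relative growth versus vehicle gives the inhibition value.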

[12] = NCI Yeast Anticancer Drug Screen. Data for the mlh1 strain (AID 171);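 further: 0% = growth of vehicle-treated control cultures of the same strain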; details: S. cerevisiae mlh1 strain growth inhibition, hits give high values
Procedure, shortened: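 Here the genetically defined yeast mutant is grown with each compound, and the extent to which its growth falls below that of vehicle-exposed cells is reported.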

[13] = NCI Yeast Anticancer Drug Screen. Data for the sgs1 strain (AID 173);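 further: 0% = growth of vehicle-only control cultures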; details: S. cerevisiae sgs1 mutant, hits give high values
Procedure, shortened: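 Relative growth inhibition, referenced to vehicle, was determined in a yeast strain with a defined alteration affecting DNA damage repair or cell cycle control after compound exposure.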

[14] = NCI Yeast Anticancer Drug Screen. Data for the mlh1 rad18 strain (AID 175); details: S. cerevisiae mlh1 rad18 strain growth inhibition, hits give high values
Procedure, shortened: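 In this whole-cell yeast screen, a strain with altered DNA damage repair is challenged with compound, and its growth is measured against matched vehicle-treated controls.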

[15] = NCI Yeast Anticancer Drug Screen. Data for the rad18 strain (AID 177); details: S. cerevisiae rad18 mutant growth inhibition, hits give high values
Procedure, shortened: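 Screen uses a yeast strain with a defined lesion in DNA damage repair; compound effect is read as loss of growth compared to untreated vehicle cultures.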

[16] = at 5.0 µM (retest, dose inferred, filed as 0.5)
[17] = at 50.0 µM (retest, dose inferred, filed as 5.0)

For CN(C)c1ccc2c(SCC(=O)OCC(=O)[C@@]3(O)CC[C@H]4[C@@H]5CCC6=CC(=O)C=C[C@]6(C)[C@H]5C(=O)C[C@@]43C)c3ccc(N(C)C)cc3nc2c1, the growth inhibition ([1]; at 1.2 µM) was -7%, the growth inhibition ([1]; at 3.7 µM) was -8% and the growth inhibition ([1]; at 11.0 µM) was 46%. For the same compound, the growth inhibition ([1]; at 33.0 µM) was 90% (active), the growth inhibition ([1]; at 100.0 µM) was 92% (active) and the growth inhibition ([2]; at 1.2 µM) was 16%. The growth inhibition ([2]; at 3.7 µM) was -16%, the growth inhibition ([2]; at 11.0 µM) was 64% and the growth inhibition ([2]; at 33.0 µM) was 91% (active). For the same compound, the growth inhibition ([2]; at 100.0 µM) was 91% (active), the growth inhibition ([3]; at 1.2 µM) was 1% and the growth inhibition ([3]; at 3.7 µM) was 6%. The growth inhibition ([3]; at 11.0 µM) was 6%, the growth inhibition ([3]; at 33.0 µM) was 63% and the growth inhibition ([3]; at 100.0 µM) was 83% (active). For the same compound, the growth inhibition ([4]; at 1.2 µM) was -27%, the growth inhibition ([4]; at 3.7 µM) was -37% and the growth inhibition ([4]; at 11.0 µM) was 69%. For the same compound, the growth inhibition ([4]; at 33.0 µM) was 89% (active), the growth inhibition ([4]; at 100.0 µM) was 88% (active) and the growth inhibition ([5]; at 1.2 µM) was -31%. The growth inhibition ([5]; at 3.7 µM) was -13%, the growth inhibition [5, 16] was 7% and the growth inhibition ([5]; at 11.0 µM) was 71% (active). The growth inhibition ([5]; at 33.0 µM) was 90% (active), the growth inhibition [5, 17] was 89% (active) and the growth inhibition ([5]; at 50.0 µM) was 60.2%. The growth inhibition ([5]; at 100.0 µM) was 89% (active), the growth inhibition ([6]; at 1.2 µM) was -10% and the growth inhibition ([6]; at 3.7 µM) was -5%. For the same compound, the growth inhibition [6, 16] was 13%, the growth inhibition ([6]; at 11.0 µM) was 55% and the growth inhibition ([6]; at 33.0 µM) was 90% (active). The growth inhibition [6, 17] was 86% (active), the growth inhibition ([6]; at 50.0 µM) was 72.9% (active) and the growth inhibition ([6]; at 100.0 µM) was 90% (active). It also gave a growth inhibition ([7]; at 1.2 µM) of -12%, a growth inhibition ([7]; at 3.7 µM) of -22% and a growth inhibition ([7]; at 11.0 µM) of 66%. For the same compound, the growth inhibition ([7]; at 33.0 µM) was 90% (active), the growth inhibition ([7]; at 100.0 µM) was 88% (active) and the growth inhibition [8, 16] was 12%. The growth inhibition [8, 17] was 92% (active), the growth inhibition ([8]; at 50.0 µM) was 78.7% (active) and the growth inhibition ([9]; at 1.2 µM) was 9%. The growth inhibition ([9]; at 3.7 µM) was 16%, the growth inhibition ([9]; at 11.0 µM) was 53% and the growth inhibition ([9]; at 33.0 µM) was 89% (active). The growth inhibition ([9]; at 100.0 µM) was 89% (active), the growth inhibition [10, 16] was 0% and the growth inhibition [10, 17] was 78% (active). For the same compound, the growth inhibition ([10]; at 50.0 µM) was 80.7% (active), the growth inhibition ([11]; at 1.2 µM) was -13% and the growth inhibition ([11]; at 3.7 µM) was -4%. For the same compound, the growth inhibition [11, 16] was 22%, the growth inhibition ([11]; at 11.0 µM) was 55% and the growth inhibition ([11]; at 33.0 µM) was 87% (active). The growth inhibition [11, 17] was 95% (active), the growth inhibition ([11]; at 50.0 µM) was 72.3% (active) and the growth inhibition ([11]; at 100.0 µM) was 89% (active). For the same compound, the growth inhibition ([12]; at 1.2 µM) was -15%, the growth inhibition ([12]; at 3.7 µM) was -30% and the growth inhibition ([12]; at 11.0 µM) was 46%. For the same compound, the growth inhibition ([12]; at 33.0 µM) was 86% (active), the growth inhibition ([12]; at 100.0 µM) was 87% (active) and the growth inhibition ([13]; at 1.2 µM) was 2%. For the same compound, the growth inhibition ([13]; at 3.7 µM) was -18%, the growth inhibition ([13]; at 11.0 µM) was 71% (active) and the growth inhibition ([13]; at 33.0 µM) was 91% (active). The growth inhibition ([13]; at 100.0 µM) was 90% (active), the growth inhibition [14, 16] was 50% and the growth inhibition [14, 17] was 86% (active). The growth inhibition ([14]; at 50.0 µM) was 84.5% (active), the growth inhibition ([15]; at 1.2 µM) was -9% and the growth inhibition ([15]; at 3.7 µM) was 6%. For the same compound, the growth inhibition ([15]; at 11.0 µM) was 74% (active), the growth inhibition ([15]; at 33.0 µM) was 90% (active) and the growth inhibition ([15]; at 100.0 µM) was 87% (active).
